{"source": "the supplement of paper PMC10681739"}
{"molecular_target": "T1, ETS1 (UniProt P14921)", "T1 sequence": "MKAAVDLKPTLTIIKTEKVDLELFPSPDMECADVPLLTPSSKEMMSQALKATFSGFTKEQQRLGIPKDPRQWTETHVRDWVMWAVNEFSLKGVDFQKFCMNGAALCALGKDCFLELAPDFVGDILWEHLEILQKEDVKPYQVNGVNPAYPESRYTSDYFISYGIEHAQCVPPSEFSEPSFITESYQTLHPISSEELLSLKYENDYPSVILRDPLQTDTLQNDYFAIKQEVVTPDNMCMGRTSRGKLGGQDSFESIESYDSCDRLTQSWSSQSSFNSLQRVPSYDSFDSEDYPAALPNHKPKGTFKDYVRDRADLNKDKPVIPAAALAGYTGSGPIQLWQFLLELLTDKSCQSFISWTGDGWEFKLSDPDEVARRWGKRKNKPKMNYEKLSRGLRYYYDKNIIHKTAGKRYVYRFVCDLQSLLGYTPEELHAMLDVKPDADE", "experiment": "ETS1 binding intensity (PBM fluorescence) in presence of RUNX1, normalised to ETS1-only experiment (arbitrary fluorescence units); higher = stronger binding", "conditions": "ETS1 concentration 1 nM; RUNX1 concentration 25 nM", "description": "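Cooperative genomic-context PBM: 36-bp genomic probes with neighbouring ETS1 and RUNX1 sites, double-stranded on Agilent 4x180k arrays. Full-length recombinant human ETS1 (1 nM) was incubated alone or with RUNX1 (25 nM) and detected with anti-ETS1 antibody plus Alexa488 secondary. Value is the median fluorescence intensity over 4 replicate spots; the ETS1+RUNX1 data were normalised to the ETS1-only data using probes without RUNX1 sites. The 36-bp variable region sits on the array probe with constant linker/primer flanks that are not printed.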"}
{"sequence": "TGGCGCTTCCTGTCGCTACCGCTGCGGCCCAGGGCC", "ETS1 binding intensity": 763}
{"sequence": "TTGACTCGGGAATGTCCGGTCGTGGTAAGCAGGGTG", "ETS1 binding intensity": 858}
{"sequence": "ACCCTGAAATTACCCGGATGTGGTCCCCGCGCGCGC", "ETS1 binding intensity": 8100}
{"sequence": "ATGTACATAGATACAGGATGTGGGTTTGTTACAAAG", "ETS1 binding intensity": 24400}
{"sequence": "CAGGCAGGATGTTGACTCAGCTGCCAAGTGGTTTTG", "ETS1 binding intensity": 1760}
{"sequence": "GAAGGTTGTAGAGGAAGTGGTTTGTTCTTCCTCCTG", "ETS1 binding intensity": 4070}
{"sequence": "ACAGGAAATGACTTAGGGAAAGTCCCAACCGCAATC", "ETS1 binding intensity": 15700}
{"sequence": "CCACCCACTTCCTGCCCTAGCTAGTGTGGTATTTTT", "ETS1 binding intensity": 1640}
{"sequence": "GCCGATGAGGAAGTGAGGGCCAACCACACTGCTCAG", "ETS1 binding intensity": 673}
{"sequence": "CTGGCTACAGGAAAAACAAAGTCAAACCACAGCACT", "ETS1 binding intensity": 929}
{"sequence": "CAGAAAAGGCAGGAAGTGGTACAAACCACAAAAGGC", "ETS1 binding intensity": 49600}
{"sequence": "CATGGTGGTGACGCAGGATGTGGTGGTGGTGTAGAA", "ETS1 binding intensity": 5340}
{"sequence": "AAAGACAGGATGTGGGGGAGTGAGCCACAAGGGCCC", "ETS1 binding intensity": 1720}
{"sequence": "CTTTGCAGGAAGCTGGGGTTCACCCACAGCCTTGTT", "ETS1 binding intensity": 857}
{"sequence": "CACTTCCCGTGGGAGGATCTTGGGCTGCGGCTAGGG", "ETS1 binding intensity": 802}
{"sequence": "TGCCCTGACTTCCTGGTCCTGTGGTCAAGGATGGGG", "ETS1 binding intensity": 2810}
{"sequence": "CTGTGGCCTAGAAGCTTCCTGCCGCAGCTCTGAGGA", "ETS1 binding intensity": 505}
{"sequence": "TTCTCCACTTCCTTCTTTACCTCACCTACCACATAA", "ETS1 binding intensity": 544}
{"sequence": "TAAGCAGGGAATAGAGGAAGTGGTTTTGTCTCAGGC", "ETS1 binding intensity": 7880}
{"sequence": "TAAGAAAAACAGTCATCCTGCGGTTTCCATTTGTGA", "ETS1 binding intensity": 1080}
{"sequence": "CGCCGGATGCATAAAAGACTGGCTGCGGTGGCTCAG", "ETS1 binding intensity": 1300}
{"sequence": "TACACTCCCACATCCGCTGCGGCGCAACTCACAACA", "ETS1 binding intensity": 1260}
{"sequence": "CTCAGGAATGCGGAAGTGCTCTGTGGGCACCCACCA", "ETS1 binding intensity": 5950}
{"sequence": "CCCAAGCTACGGAAGTTAAACCTCAAACATGAAATC", "ETS1 binding intensity": 1420}
{"sequence": "GACAGAGGAAACTAGGTGTGACAACCACAAACAGCT", "ETS1 binding intensity": 651}
{"sequence": "ACTCCAGAGGAAGTGGCAAGACGAGCGCGGTAACGG", "ETS1 binding intensity": 1560}
{"sequence": "GCACCGTCCCAGCATCCGGACACCACAGCGGCCCTT", "ETS1 binding intensity": 530}
{"sequence": "TGAGGAAGTGTAAGTCACAATAAGAAGCCACATATA", "ETS1 binding intensity": 519}
{"sequence": "TGTGAACTGACAGGATGTGGTACAAGGCTTACAAAG", "ETS1 binding intensity": 8820}
{"sequence": "TGCCTCACCTCACATCCGTTTGTGGCTGCCGAGTGC", "ETS1 binding intensity": 1310}
{"sequence": "GCAACAGGAAGGACCAAGTCCCCTCCCGCAATTTTA", "ETS1 binding intensity": 955}
{"sequence": "CTCTTCCTGCCTGTCCGTGGCTGGTGTGGTTTGCGT", "ETS1 binding intensity": 616}
{"sequence": "GCGAAAGGAACTTCCTTTGCATGCGGTCAGAGTGCT", "ETS1 binding intensity": 2280}
{"sequence": "AACCCGGAAGTGGACACGGAGCTCGGCTGCGGCTCC", "ETS1 binding intensity": 2240}
{"sequence": "GTGCTAAGTGAGGAAGTGCAGTTTACCGCACGGTGG", "ETS1 binding intensity": 2410}
{"sequence": "ACAACCCGGAAGTTGGCGCAGCGCGGTTGCCAATGG", "ETS1 binding intensity": 4910}
{"sequence": "AACAAACCGGATGGGGTTGCCACCCGCAATCTTGTC", "ETS1 binding intensity": 5130}
{"sequence": "GCCACACCCCCTTCCTGTTGTGTGTGGGGATTCATG", "ETS1 binding intensity": 696}
{"sequence": "AAGTTTTGGGTTTTCCGCCCACAGCCGCCGAAAGTG", "ETS1 binding intensity": 684}
{"sequence": "TCAGAACCAGGAAACTGAAGGCGGTTACTCCACATA", "ETS1 binding intensity": 663}
